The full list was thinned out, with hits kept by preference.
GALC G270D act = galactocerebrosidase G270D activity enhancement, cell-based | Potency, µM (top dose mostly 57.5 µM), usual class: activators | AID 1159614 | 145M-Twi-hGALC-G270D cells (Twitcher mouse brain line with human GALC G270D), HMU-beta-Gal fluorescence, 48 h | hit rate 0.1% among 45,000 | P54803; further: potency means the concentration at half of the fitted maximal effect; 0% is about no effect; nearly all actives have a fitted effect of over 65% in size
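Fluorescence readout: HMU-β-gal cleavage by mutant GALC (0.1 mM final, citrate/phosphate pH 5.2 with 1 mg/mL taurocholate), stopped with carbonate/bicarbonate plus Triton X-100. Cells: murine Twitcher 145M-Twi expressing human G270D GALC; qHTS for activators.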
NTMT1 inh = blocks human N-terminal methyltransferase 1 activity | NTMT1 MTase-Glo SAH luminescence, purified enzyme | Potency, µM (highest dose often 114 µM), for the others: top-dose activity change, negative = inhibition, hits mostly inhibitors | hit rate 2.5% among 59,000;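 further: potency means the concentration at half of the fitted maximal effect; plate controls were DMSO vehicle for no effect and no enzyme for full effect; nearly all actives have a fitted effect of over 65% in size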
B2AR arrestin ag = beta-arrestin recruitment by human beta2-adrenergic receptor ligands; 44,000 tested, under 10 active; Potency, µM (top dose mostly 46.1 µM), most hits filed as activators; HTLA Tango cells, beta-arrestin recruitment, luciferase luminescence, 18 h;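 further: potency means the concentration at half of the fitted maximal effect; 0% = DMSO and full agonism = EC100 isoproterenol or metaproterenol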
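Tango cells expressing recombinant beta2-AR and beta-arrestin were treated with compounds (up to 46 microM titration) in DMEM with 1% FBS for 18 hr at 37 degrees C. Beta-arrestin recruitment drove tTA-dependent luciferase, read by luminescence; curves were fitted and classed.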
TSG101-PTAP inh = inhibitors of HIV-1 PTAP binding to human TSG101, validation; Potency, µM (top dose mostly 115 µM), most hits filed as inhibitors; Q99816; Fluorescence polarization, FITC-PTAP peptide/Tsg101, 20 min; 44,000 tested, under 10 active; further: potency means the concentration at half of the fitted maximal effect; 0% is about no effect
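FITC-labeled PTAP peptide (50 nM final) binding to Tsg101 binding domain (10 uM final) read by fluorescence polarization after 20 min at r.t. in HEPES pH 7.5 buffer. Actives by CRC class, <25 µM.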
FH mod = Identification of activators of human fumarate hydratase by quantitative high-throughput screening | Fumarate hydratase, mitochondrial (Homo sapiens), P07954 | FH coupled MDH/diaphorase resazurin fluorescence, 15 min | Potency, µM (series often up to 79.9 µM), for the others: top-dose activity change, negative = inhibition, usual class: inhibitors | hit rate 0.22% among 54,000; further: potency means the concentration at half of the fitted maximal effect; on the % scale 0 is the no-effect control and ±100 the full control effect; the screen sought activators but most active calls are inhibition curves; nearly all actives have a fitted effect of over 45% in size
Target sequence (P07954 whole entry, looked up): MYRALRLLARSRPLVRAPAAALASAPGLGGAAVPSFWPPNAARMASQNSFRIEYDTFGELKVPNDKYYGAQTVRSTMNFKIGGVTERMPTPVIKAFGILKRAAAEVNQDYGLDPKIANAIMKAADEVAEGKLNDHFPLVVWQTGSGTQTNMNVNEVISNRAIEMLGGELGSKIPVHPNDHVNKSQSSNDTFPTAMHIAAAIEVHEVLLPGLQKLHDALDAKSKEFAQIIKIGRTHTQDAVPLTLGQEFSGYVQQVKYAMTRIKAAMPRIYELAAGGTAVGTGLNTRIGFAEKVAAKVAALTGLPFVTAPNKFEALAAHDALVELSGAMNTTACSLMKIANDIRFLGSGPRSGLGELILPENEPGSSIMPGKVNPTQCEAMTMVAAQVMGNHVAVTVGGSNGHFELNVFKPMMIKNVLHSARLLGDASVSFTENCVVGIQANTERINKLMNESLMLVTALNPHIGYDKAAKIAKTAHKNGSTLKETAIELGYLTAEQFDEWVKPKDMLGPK
GALK inhibitor = inhibitors of human galactokinase (GALK); P51570; recombinant GALK, Kinase-Glo ATP luminescence, 1 h; Potency, µM (series often up to 57.5 µM), for the others: at the top dose activity, negative = inhibition, hits mostly inhibitors; 44,000 tested, under 10 active; AID 1347072;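 further: plate controls were full GALK reaction for no effect and reaction lacking GALK for full effect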
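Luminescent ATP-depletion readout (Kinase-Glo Plus, 10 min) after 1 h RT reaction of 5 nM GALK, 35 uM ATP, 100 uM galactose, pH 8.0 HEPES buffer. Decreased kinase activity scored as inhibition.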
* = called active by the depositor; i = inactive; ? = inconclusive; . = not tested or not shown; ! = not confirmed by another sample; [ ] = remark or other dose. The call rests on the fitted dose curve; in most records, active means well fitted curve in the direction sought with a large enough effect; inconclusive means small, poorly fitted or top-dose-only effect, or another doubt; inactive means no such curve, though single readings can be large; an effect the other way counts as inactive or inconclusive.

SMILES	GALC G270D act	NTMT1 inh	B2AR arrestin ag	TSG101-PTAP inh	FH mod	GALK inhibitor
CN(C)S(=O)(=O)c1ccc(C(=O)NC2CC(=O)N(c3ccc4c(c3)OCCO4)C2)cc1 (stereo unspecified)	i	89µM*	i	i	0%	-1%
O=C(O)c1ccccc1-c1ccc(/C=c2\sc3nc4cc(Br)cnc4n3c2=O)o1	.	35µM*	.	.	.	.
COc1cc2ncnc(Nc3cc(Br)c(O)c(Br)c3)c2cc1OC	.	?	.	.	-16%	.
CC1=C(C(=O)OC2CCCCCC2)C(c2ccc(Cl)cc2)CC(=O)N1 (stereo unspecified)	i	12%	i	i	-2%	2%
Cn1ncc2cc(-c3cnc(N)c(Cl)c3N3CCC4(CCNC4=O)CC3)ccc21	.	-6%	.	.	-6%	.
COC(=O)c1scc(-c2ccc(C)cc2)c1S(=O)(=O)Nc1cc(OC)c(OC)c(OC)c1	i	89µM*	i	i	-18%	1%
S=P(N1CC1)(N1CC1)N1CC1	i	16µM*!	.	.	11%[53.3 µM]	.
CCOc1ccc(CCNC(=O)c2cc3sccc3[nH]2)cc1OCC	.	-9%	.	.	.	.
COc1ccc(F)c(F)c1C(=O)c1cnc(NC2CCN(S(C)(=O)=O)CC2)nc1N	.	9%	.	.	9%	.
O=C(Cc1ccccc1)Nc1ccc(S(=O)(=O)Nc2nccs2)cc1	.	4%[57.5 µM]	.	.	.	.
CC(C)n1c(=N)c(C(=O)NCc2ccccc2)cc2c(=O)n3ccccc3nc21	i	-2%	i	i	-19%	3%
C[C@@H]1C(=O)O[C@H]2CC34[C@H]5C[C@@H](C(C)(C)C)C36[C@@H](OC(=O)[C@@H]6O)OC4(C(=O)O5)[C@]21O (stereo partly specified)	.	6%[57.5 µM]	.	.	4%	.
C=C(CCO)C(=O)OCC1OCC(OC(=O)C(=C)CCO[C@@H]2O[C@H](COC(=O)C(=C)CCO[C@@H]3O[C@H](CO)[C@@H](O)[C@H](O)[C@H]3O)[C@@H](O)[C@H](O)[C@H]2O)C(O)C1O (stereo partly specified)	.	4%[12.6 µM]	.	.	2%[20.6 µM]	.
COc1ccc(C)cc1NC(=O)NCc1cccn1Cc1ccccc1	i	89µM*	i	i	-11%	-1%
CCC(=O)N1c2ccc(S(=O)(=O)N3CCN(c4ccccc4Cl)CC3)cc2CC1C (stereo unspecified)	i	89µM*	i	i	-13%	-1%
Brc1cnc2nc(SCc3cccnc3)[nH]c2c1	.	-2%[57.5 µM]	.	.	.	.
O=c1cc(-c2ccc(O)c(O)c2)oc2cc(O)cc(O)c12	.	32µM*!	.	.	-8%[53.3 µM]	.
Cc1ccc(-n2ncc3c(NCCO)ncnc32)cc1Cl	i	35µM*	i	i	-7%	3%
O=C(NS(=O)(=O)c1ccc(Br)s1)c1ccc(Cl)cc1Cl	.	-2%[57.5 µM]	.	.	7%	.
CCN(C(=O)c1cc(S(=O)(=O)N2CCc3ccccc32)cn1C)c1cccc(C)c1	i	89µM*	i	i	-32%	2%
C[n+]1ccc(-c2c3nc(c(-c4cc[n+](C)cc4)c4ccc([nH]4)c(-c4cc[n+](C)cc4)c4nc(c(-c5cc[n+](C)cc5)c5ccc2[nH]5)C=C4)C=C3)cc1	.	14µM*	.	.	6%	.
O=C(Nc1ccc([S+](=O)([O-])Nc2nccs2)cc1)c1ncn[nH]1	.	-11%	.	.	.	.
CCC(C)n1cc(C)c2c(C(=O)NCc3c(C)cc(C)[nH]c3=O)cc(-c3ccc(N4CCNCC4)nc3)cc21 (stereo unspecified)	.	?	.	.	-12%	.
Cc1ccc(S(=O)(=O)Nc2cnccc2C(=O)Nc2nc(-c3ccc(Oc4ccccc4)cc3)cs2)cc1	.	45µM*	.	.	.	.
Cn1cnc2c(F)c(Nc3ccc(Br)cc3Cl)c(C(=O)NOCCO)cc21	i	89µM*!	.	.	6%	.
Cc1ccc(C)c(NS(=O)(=O)c2ccc3c4c(cccc24)C(=O)N3)c1	i	45µM*	i	i	?	0%
CC1=C2[N-][C@H]([C@H](CC(N)=O)[C@@]2(C)CCC(=O)NC[C@@H](C)OP(=O)([O-])O[C@H]2[C@@H](O)[C@@H](n3cnc4cc(C)c(C)cc43)O[C@@H]2CO)[C@]2(C)N=C(C(C)=C3N=C(C=C4N=C1[C@@H](CCC(N)=O)C4(C)C)[C@@H](CCC(N)=O)[C@]3(C)CC(N)=O)[C@@H](CCC(N)=O)[C@]2(C)CC(N)=O.O.[Co+2]	.	50µM*	.	.	.	.
Nc1cc(C(F)(F)F)ccc1S	i	8.9µM*	.	.	-19%[53.3 µM]	.

High-throughput results deposited in PubChem BioAssay by National Center for Advancing Translational Sciences (NCATS).
